# CYP2C19 activ: activators of human cytochrome P450 2C19; P33261; recombinant CYP2C19, luciferin-H EGE luminescence; hits give high values; 0 = fully inhibited enzyme, 1 = untreated enzyme; activation factor at 5 µM; 96,000 tested, under 10 active;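 active means activation factor of at least 2 at 5 µM in the primary screen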;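 further: 0 = wells with 2.5 mM tranylcypromine and 1 = vehicle-only wells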
# CYP2C9 inhib: inhibitors of human CYP2C9; CYP2C9 Supersomes, luciferin-H conversion, luminescence; 96,000 compounds, 20% hits; AID 777; inhibition, % at 5 µM; P11712;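 active means blocking of liver enzyme CYP2C9 beyond about 50% at 5 µM, limit read from the data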
# PLAP activator: activators of human placental alkaline phosphatase. purified PLAP enzyme, luminescent substrate read-out; hits give high values. activation fold at 20 µM. 96,000 compounds, 1.2% hits. AID 696; in the data active means activation fold above about 2
# Target sequence (P05187 whole entry, looked up): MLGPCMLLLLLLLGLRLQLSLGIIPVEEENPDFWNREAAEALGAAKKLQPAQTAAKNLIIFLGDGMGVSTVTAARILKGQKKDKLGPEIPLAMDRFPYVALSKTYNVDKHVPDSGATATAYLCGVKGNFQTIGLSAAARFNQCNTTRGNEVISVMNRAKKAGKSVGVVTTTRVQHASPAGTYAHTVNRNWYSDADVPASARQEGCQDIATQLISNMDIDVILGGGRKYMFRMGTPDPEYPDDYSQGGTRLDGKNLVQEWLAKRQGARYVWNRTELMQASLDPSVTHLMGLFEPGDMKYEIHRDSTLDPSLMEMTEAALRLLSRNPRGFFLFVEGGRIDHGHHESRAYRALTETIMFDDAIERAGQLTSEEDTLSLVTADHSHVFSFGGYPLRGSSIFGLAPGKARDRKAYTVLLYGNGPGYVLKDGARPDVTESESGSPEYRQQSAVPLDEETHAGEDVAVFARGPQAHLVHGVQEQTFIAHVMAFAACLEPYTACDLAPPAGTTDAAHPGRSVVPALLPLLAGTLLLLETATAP
# CYP2C9 activ: increases human cytochrome P450 2C9 activity. P11712. recombinant CYP2C9, luciferin-H conversion, luminescence; hits give high values; factor 1 = untreated enzyme, 0 = blocked. activation factor at 5 µM. 96,000 compounds, 1.4% hits. AID 1024;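 active means activation factor of 2 or more for CYP2C9 at a 5 µM dose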;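 further: 0 = sulfaphenazole-blocked wells and 1 = vehicle-only wells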
# CYP2C19 inh: blocks human cytochrome P450 2C19; inhibition, % at 5 µM; 96,000 compounds, 21% hits; CYP2C19 Supersomes, luciferin-H EGE luminescence, 30 min; P33261;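 active means CYP2C19 inhibition above a set limit at 5 µM in the primary screen, cut at about 50% in these data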;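 further: plate controls were negative control wells for no effect and 2.5 mM tranylcypromine positive control for full effect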
# An asterisk follows results filed as active; . = no result given. A selection: hits, their analogues and other compounds. The true share with any hit is near 31%.
SMILES,CYP2C19 activ,CYP2C9 inhib,PLAP activator,CYP2C9 activ,CYP2C19 inh
Cc1c(C(=O)N2CCCCC2)nnn1-c1nonc1N,0.6,-5,0.9,1,40
CCCCSc1nnc(CCCCCNC(=O)OC(C)(C)C)o1,0.4,64*,1.8,0.4,64*
CCN(CC(=O)NC(=O)NC1CCCCC1)Cc1nc2ccccc2c(=O)[nH]1,0.7,33,.,0.7,27
CCCCCCOC(=O)/C=C/c1c(C)[nH]c(=O)[nH]c1=O,0.8,10,0.9,0.9,18
COc1ccc(CCNc2ccc(C)cc2)cc1,0.2,45,0.8,0.5,85*
CS(=O)(=O)N1CCN(c2ccccc2NC(=O)c2ccc(-c3ccc(Br)cc3)o2)CC1,0.4,71*,1.6,0.3,56*
O=C(NCCc1ccc(Cl)cc1)C1CCC(=O)N1Cc1ccc(F)cc1 (configuration not stated),0.3,66*,1.7,0.3,73*
COc1ccccc1-n1nnnc1SCC(=O)Nc1ccccn1,0.7,-24,0.9,1.2,31
Cc1cccc(OCCn2c(CCCO)nc3ccccc32)c1,0.1,68*,1.6,0.3,91*
Cc1ncsc1C(=O)NCc1ccc(N2CCCC2=O)cc1,1.1,6,0.9,0.9,-11
CCOC(=O)c1c(C)c(C(=O)NC(C)COC)c(C)n1CC (configuration not stated),0.9,0,1,1,5
COc1ccc(NC(=O)CN2CCCCC2)cc1,0.2,24,1,0.8,77*
Cc1cc(C)nc(SCSc2nc(C)cc(C)n2)n1,0.7,14,1.1,0.9,28
Cc1nc(SCC(=O)Nc2ccc(C)c(F)c2)c2oc3ccccc3c2n1,0.2,93*,0.9,0.1,79*
C=CCOC(=O)C1=C(C)NC(=S)NC1/C=C/c1ccccc1 (configuration not stated),0.4,65*,0.7,0.4,60*
COc1ccccc1NC(=O)C1=C(C)NC2=C(C(=O)CCC2)C1c1ccc2c(c1)OCO2 (configuration not stated),0.4,47,1.4,0.5,63*
N#C/C(=C\c1ccc[nH]1)Sc1nc2ccccc2s1,0.1,77*,1,0.2,92*
Cc1cc(C)c(OCCN2C(=O)NC(C)(C)C2=O)c(Cl)c1,0,36,1.2,0.6,96*
Cc1nn(Cc2ccc(Br)cc2)c(C)c1NC(=O)c1nn(C)cc1Cl,0.6,61*,1.3,0.4,43
Cc1c(NC(=O)Cn2ccc([N+](=O)[O-])n2)c(=O)n(-c2ccccc2)n1C,1,-55,0.9,1.6,3
CCCCOC(=O)CCc1nc2ccccc2[nH]1,0.5,-6,0.9,1.1,50*
CCCCC(=O)NC1(C(F)(F)F)C(=O)Nc2c1c(=O)[nH]c(=O)n2Cc1ccco1 (configuration not stated),0.9,29,1,0.7,11
Cc1cccc2cc(COC(=O)c3cccnc3)c(=O)[nH]c12,0.5,39,1.1,0.6,52*
CC(C)(C)OC(=O)NCCc1nnc(SCc2ccc(Cl)cc2Cl)o1,0.4,75*,1.3,0.2,60*
Cc1ccc(-c2nnc(SCc3nc4ccccc4[nH]3)n2Cc2ccco2)cc1,0.9,46,1,0.5,15
SMILES,CYP2C19 activ,CYP2C9 inhib,PLAP activator,CYP2C9 activ,CYP2C19 inh
O=C(O)c1sccc1SCc1ccc(Cl)cc1Cl,1,54*,0.9,0.5,-4
Cc1ccc(O)c(-c2cc(-c3ccccc3F)[nH]n2)c1,0.9,13,0.9,0.9,11
CC(=O)Nc1cccc(NC(=O)CCCC(=O)O)c1,1,3,0.9,1,3
COc1cccc(C2=NOC(C(=O)N3CCN(Cc4ccccc4)CC3)C2)c1OC (configuration not stated),0.8,-111,1.3,2.1*,16
COc1cc(OC)cc(C(=O)Nc2ccccc2NC(C)=O)c1,0.7,26,1.1,0.7,35
COc1ccc(CCNC2CCN(C)CC2)cc1OC,0.9,74*,1.3,0.3,10
O=C(CCn1c(=O)c2sccc2n(CC(=O)OCc2ccccc2)c1=O)NCc1ccco1,0.7,58*,0.9,0.4,30
CC(=O)Nc1ccc(S(=O)(=O)N2CCN(CC(O)COc3ccc4ccccc4c3)CC2)cc1 (configuration not stated),0.1,87*,1.7,0.1,87*
C/C(=N/Oc1nc(C)cc(C)n1)c1ccccc1,0.8,8,0.9,0.9,16
COc1ccc(N2C(=O)[C@@H]3[C@H](C2=O)[C@H]2c4ccccc4C=CN2[C@@H]3C(=O)Nc2ccccc2)cc1,0.8,62*,1.4,0.4,15
c1ccc(-c2noc(CN3CCN(c4ccccc4)CC3)n2)cc1,0.3,45,1.6,0.6,71*
CCOC(=O)c1cccc(NC(=O)Cn2c(CC(=O)NC)nc3ccccc32)c1,0.8,71*,1.3,0.3,25
COC(=O)CCCCCc1ccc(C(C)=O)s1,0.5,23,1.1,0.8,48
CCOC(=O)C(C(C)=O)c1c(Br)c(O)c(O)c2c(C(=O)c3ccc(C)cc3)coc12 (configuration not stated),0.7,98*,1.4,0,32
COc1ccc(C2=NC(C(F)(F)F)(C(F)(F)F)c3c(n(C)c(=O)n(C)c3=O)N2)cc1,1.1,20,1.3,0.8,-14
COc1cc(/C=C(\C#N)c2nc3ccccc3[nH]2)ccc1Oc1ccc([N+](=O)[O-])cn1,0.9,37,0.9,0.6,12
CCc1ccc(Nc2cc(C(=O)NCCCN3CCOCC3)c3ccccc3n2)cc1,0.9,19,1.5,0.8,6
Cc1ccc(C(=O)C(C)OC(=O)c2cc3cc([N+](=O)[O-])ccc3oc2=O)cc1 (configuration not stated),0.8,88*,1.2,0.1,16
C/C=C(\C)CN1CCN(c2ccc(C)cc2)CC1,0.1,-1,0.8,1,86*
O=C(N/N=C/c1cccc(Oc2ccccc2)c1)c1cccc(Br)c1,0.6,53*,1.1,0.5,42
CN1CC(c2ccc(C#N)cc2)C2(COc3ccccc3C2=O)C12C(=O)Nc1ccccc12 (configuration not stated),0.9,34,1.3,0.7,11
N#Cc1c2n(cnc1=O)CCCCC2,1,6,1.1,0.9,-1
COc1ccc(C)cc1S(=O)(=O)N1CCC(C)CC1,0.7,-37,0.9,1.4,32
CC(O)c1c(OCc2ccccc2)ncnc1OCc1ccccc1 (configuration not stated),0.6,33,1.1,0.7,39
Cc1cccc(N=C2NN=C(c3ccc4c(c3)OCCO4)CS2)c1,0.7,37,1.1,0.6,30
CCOc1ccccc1C(=O)Nc1cc(C(=O)NCCc2ccccc2)ccc1Cl,1.1,-7,1.1,1.1,-7
CC1=C(C#N)CCC(=O)N1Cc1c(C)cc(C)cc1C,0.5,6,1,0.9,47
